High-throughput results as filed in PubChem.
Rows were chosen to be rich in hits. Some 5.1% of all compounds tested hit in one or more screens of this group.
ANO1 activ: mouse TMEM16A channel activation, primary screen. HEK293 TMEM16A/YFP-H148Q/I152L, iodide quench fluorescence; stronger effect = lower value. B-score at 10 µM. AID 623877. actives 0.3% (n = 340,000);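 active = fluorescence-ratio B-score plate-corrected deviation score at least 3 library SD below zero, with starting fluorescence score within 5 deviations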;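 note: channel opened by trigger with iodide after compound preincubation; score built on the fluorescence ratio of max minus min over baseline; more negative score means more quench and so TMEM16A activation or potentiation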
NR3A LBD binder: NR3A (human) ligand-binding domain modulation | NR3A LBD differential scanning fluorimetry, Tm shift; 0% = protein alone, 100% = glycine-bound protein | Tm shift relative to glycine control, % at 25 µM | actives 2.5% (n = 340,000) | AID 1259313;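 active = melting temperature shift of at least 10% of the positive control shift, at one fixed dose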
CRFBP-R2 agonist: CRF-BP/CRF-R2 complex agonism. AID 588473. activation, % at 13.2 µM. HEK293 CRF-R2/CRF-BP, calcium dye fluorescence (FLIPR); percent of saturating CRF peptide response. actives 0.46% (n = 350,000);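 active = activation of at least 50%, plus an integration ratio under a set limit after plate pattern correction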;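 note: plate controls were neutral control wells without compound for no effect and CRF at EC100 for full effect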
CRFR2-BP antag: blocks CRF-induced signaling of the CRF-BP/CRF-R2 complex; actives 0.59% (n = 350,000); inhibition, % at 11.8 µM; HEK293 CRF-R2/CRF-BP, CRF-induced calcium fluorescence;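 active = inhibition of the ligand-induced calcium signal above about 50% at the single tested concentration, limit read from the data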
MPTP inh: permeability transition pore inhibition | isolated mouse mitochondria, Ca2+ swelling absorbance, 30 min | inhibition, % at 10 µM | actives 1.4% (n = 360,000) | AID 602449;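 active = inhibition of 50% or more, scaled per plate between neutral and stimulator controls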;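 note: 0% = DMSO wells given calcium and 100% = 1 mM EGTA wells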
ANO1 block: inhibitors of mouse TMEM16A calcium-activated chloride channel. Q8BHY3. HEK293 TMEM16A/YFP iodide influx fluorescence, ionomycin. normalized B-score (activity score, 25-100; higher = stronger inhibition) at 10 µM. actives 1.2% (n = 310,000);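 active = ratio plate-corrected score three or more library SD toward inhibition, starting fluorescence score within five deviations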;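 note: score derived from kinetic fluorescence span divided by baseline fluorescence per well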
Rh123 counter: mitochondrial membrane potential, counter-screen | inhibition, % at 10 µM | actives 78% (n = 5,000) | shares compounds with MPTP inh | AID 624504 | isolated mitochondria, Rhodamine 123 fluorescence; in the data active = inhibition above about 22%;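 note: 0% = DMSO vehicle and 100% = positive control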
MPTP abs DR: dose response confirmation of mitochondrial permeability transition pore inhibitors. shares compounds with MPTP inh. isolated mitochondria swelling, absorbance. IC50, µM. actives 58% (n = 780). AID 651561; in the data active = IC50 below about 20 µM
MPTP cs DR: counter-screen for mitochondrial permeability transition pore inhibitors, dose response. isolated mitochondria counterscreen, fluorescence read-out. IC50, µM. actives 49% (n = 780). AID 651564. shares compounds with MPTP inh; in the data active = IC50 below about 80 µM
* = called active by the depositor; i = inactive; · = no result given.

SMILES | ANO1 activ | NR3A LBD binder | CRFBP-R2 agonist | CRFR2-BP antag | MPTP inh | ANO1 block | Rh123 counter | others
CCCCn1c(SCC(=O)c2ccccc2)nc2ccsc2c1=O | i | 1 | -1 | 0 | 64* | i | 10 | MPTP abs DR=i;MPTP cs DR=>80
CCOC(=O)C1(CCCc2ccccc2)CCN(Cc2nccn2CC)CC1 | i | 0 | 0 | -11 | 56* | i | 40*
Cc1ccc(NC(=O)COc2ccc(C(=O)c3ccccc3)cc2)c(O)c1 | i | -3 | -3 | 6 | 82* | i | 97*
COc1ccccc1CNc1nc(NCc2ccccc2OC)c2sccc2n1 | · | · | · | · | 85* | · | 115*
CC(C)Sc1cc(N2CCOCC2)nc(-c2ccccc2)n1 | i | 1 | 0 | -69 | 50* | i | -9 | MPTP abs DR=>100;MPTP cs DR=77*
O=C(NCC1CCN(c2ccc(S(=O)(=O)N3CCOCC3)cc2)CC1)Nc1ccccc1F | i | -2 | 0 | 6 | -2 | i | ·
CC(=O)Nc1ccc(C(=O)N2CCCCC2c2cc(C(=O)NCc3cccnc3)no2)cc1 (stereo unspecified) | · | · | · | · | -1 | · | ·
Oc1ccc(Cl)cc1-c1cc(C(F)(F)C(F)F)nc(-c2ccccc2)n1 | i | 2 | 2 | -7 | 90* | i | 10 | MPTP abs DR=8.1*;MPTP cs DR=<2.5*
CCN(Cc1nc2ccccc2c(=O)[nH]1)Cc1nc2ccsc2c(=O)[nH]1 | i | -1 | 3 | 11 | 2 | i | ·
CCC(C)(C)C1CCC2(CC1)NC(=O)N(CC(=O)N(C)CCOc1ccc(Cl)cc1)C2=O (stereo unspecified) | i | 2 | 3 | -1 | 0 | · | ·
O=C(CSc1nnc2ccc(-c3ccccn3)nn12)N1CCCC1 | i | -1 | 0 | -11 | 2 | · | ·
O=C(Cc1ccc(Cl)cc1)Nc1ccccc1N1CCN(C(=O)c2ccccc2)CC1 | i | -5 | 3 | -11 | 1 | i | ·
O=C1Nc2ccccc2C(=O)N(C2CCCC2)C1C(=O)NC1CC1 (stereo unspecified) | · | · | · | · | 0 | · | ·
O=C(Nc1cccc([N+](=O)[O-])c1)Nc1ccc2c(c1)OCCO2 | i | 29* | 4 | -4 | 62* | i | 91*
O=C(NC(NC(=S)Nc1ccccc1Cl)C(Cl)(Cl)Cl)c1cccc(Cl)c1 (stereo unspecified) | i | 13* | 0 | 26 | 77* | i | 62*
O=C(Nc1ccc(OCC(F)(F)C(F)F)c(C(F)(F)F)c1)c1ccc(Cl)cc1 | i | 31* | 7 | -11 | 91* | 100* | 84*
c1ccc2c(C3OCC4(CCCCC4)CO3)cccc2c1 | · | · | 4 | -13 | -1 | · | ·
Cn1nccc1C(=O)N1CCCC(N2CCN(c3cccc(C(F)(F)F)c3)CC2)C1 (stereo unspecified) | i | · | · | · | 0 | i | ·
O=C(C1CCCCC1)N1C[C@H](O)[C@@H](n2cc(C3CC3)nn2)C[C@@H]1c1ccccc1 | · | · | 0 | -6 | 0 | · | ·
CCC(C)[C@H](NC(=O)OC(C)(C)C)C(=O)NCC1CCC(C(=O)N[C@@H](Cc2ccccc2)C(=O)O)CC1 (stereo partly specified) | i | -1 | 1 | -5 | 0 | i | ·
Nc1nc2ccccc2cc1C(=O)NCc1ccc(-c2ccccc2)cc1 | · | · | · | · | 106* | · | 103*
CC(=O)Nc1ccc(S(=O)(=O)Nc2nc3ccccc3nc2N2CCCCCC2)cc1 | i | -5 | 2 | -7 | 7 | i | ·
N#Cc1cccc(NC(=O)c2ccccc2C(=O)O)c1 | i | -1 | -1 | 5 | -1 | i | ·
CCCNC(=O)Cn1c2ccccc2c2nc(=O)cc(C)n21 | i | 1 | 12 | -16 | 0 | i | ·
CNCCC1Sc2ccccc2Oc2ccccc21 (stereo unspecified) | i | 0 | -1 | 3 | 61* | i | -6 | MPTP abs DR=10*;MPTP cs DR=>80
SMILES | ANO1 activ | NR3A LBD binder | CRFBP-R2 agonist | CRFR2-BP antag | MPTP inh | ANO1 block | Rh123 counter | others
O=C(O)CCCCCN1C(=O)/C(=C\c2ccc(-c3ccc(Cl)cc3)o2)SC1=S | i | 0 | 114* | -82 | 88* | i | 47*
N#Cc1ccc(C2=NC(C(F)(F)F)(C(F)(F)F)c3c(n(Cc4ccco4)c(=O)[nH]c3=O)N2)cc1 | i | 12* | 10 | -12 | 84* | 100* | 84*
N#Cc1c(NC(=O)CSc2nc(N)cc(=O)[nH]2)sc2c1CCCCCC2 | i | -6 | 0 | -12 | 83* | i | 59*
Cc1cccc(NCCC(=O)c2ccc(Br)cc2)c1 | i | -3 | -1 | -2 | 5 | i | ·
CCOC(=O)c1c(N)sc(C(=O)Nc2ccccc2F)c1C | i | -15 | -1 | 13 | 0 | i | ·
O=C(CNCc1ccccc1)Nc1ccc(Oc2ccccc2)cc1 | i | -1 | 0 | -26 | 66* | i | -11 | MPTP abs DR=i;MPTP cs DR=43*
CC(C)OC(=O)NCCOC(=O)Nc1ccc(Cl)c(Cl)c1 | i | 0 | 0 | -7 | 97* | i | 98*
CCN(CC)C(=S)Nc1ccc(Cl)c(Cl)c1 | i | 0 | 3 | -1 | 71* | i | 59*
O=S(=O)(c1ccccc1)N(CC1CO1)c1cc(Cl)ccc1Cl (stereo unspecified) | i | -1 | 1 | -1 | 2 | i | ·
CCC(Sc1nc(C)cc(=O)[nH]1)C(=O)Nc1sc2c(c1C#N)CCCC2 (stereo unspecified) | i | -6 | 2 | 2 | 58* | i | 69*
COc1ccccc1CNc1nc(NCc2cccs2)nc2ccsc12 | · | · | · | · | 78* | · | 93*
Cc1ccc(NC(=O)CCC(=O)c2ccc(F)cc2)cc1Cl | i | -2 | -2 | 8 | -2 | i | ·
CCCCCCCCCCCCCCCC[n+]1cccc2ccccc21 | i | 39* | 22 | -102 | 76* | 100* | 102*
CC(Sc1nnc(C2CC2)n1C1CC1)C(=O)NCc1cccs1 (stereo unspecified) | i | 3 | -1 | 4 | -2 | · | ·
Cc1ccc(-n2[nH]c(C)c(C=Nc3ccc(S(=O)(=O)Nc4nccs4)cc3)c2=O)cc1 | · | · | · | · | · | i | ·
COc1ccccc1NS(=O)(=O)c1ccc(N/N=C(\C)C(C)C)c([N+](=O)[O-])c1 | i | -8 | -4 | -12 | 76* | i | 55*
O=C(NNC(=S)NC(=O)c1sc2ccccc2c1Cl)c1ccc(Cl)cc1 | -9.3* | -5 | 210* | -222 | 108* | 100* | 20
COCCNc1ccc([N+](=O)[O-])cc1C(=O)NC1CCCc2ccccc21 (stereo unspecified) | i | 1 | 0 | 42 | 2 | i | ·
Cc1cc(C)c2nc(N(CCCN(C)C)C(=O)c3ccc4c(c3)OCCO4)sc2c1 | i | 3 | 7 | -23 | 89* | i | -18
